uPA generation = inhibitors of cell surface uPA generation; Potency, µM (titrated, usually from 38.3 µM), inactives show at the top dose activity change, negative = inhibition, actives largely listed as inhibitors; cell surface uPA generation assay, qHTS; 330,000 compounds, 0.31% hits; active means well fitted inhibition curve with a large enough effect; inconclusive means small, poorly fitted or top-dose-only effect; inactive means no such curve, though single readings can be large or run the other way; tested in mouse RAW 264.7 cells; further: potency means the concentration at half of the fitted maximal effect; nearly all actives have a fitted effect of over 55% in size
HT1080NT lethal = kills 2HG-producing HT-1080-NT fibrosarcoma cells | AID 686970 | HT-1080-NT fibrosarcoma viability, CellTiter-Glo ATP luminescence, 48 h | 360,000 compounds, 1.6% hits | Potency, µM (doses to about 46.1 µM), inactives show top-dose activity, negative = less viability, usual class: cytotoxic;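 further: NT is the 2HG producing partner of a matched IDH1 knockdown line; potency means the concentration at half of the fitted maximal effect; 0% = DMSO-treated cells and -100% = media-only wells without cells; nearly all actives have a fitted effect of over 55% in size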
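Luminescent CellTiter-Glo readout after 48 hours of compound exposure at 37 degrees C defined viability of HT-1080-NT cells. Activity was normalized to DMSO wells and cell-free media wells; concentration-response curves were fitted and assigned curve classes.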
IL1B secr inh = inflammasome signaling inhibition, IL-1 beta readout. THP-1 LPS/ATP IL-1B secretion, AlphaLISA, 16 h; hits give low values. activity change, % at 57.5 µM. 360,000 compounds, 4.7% hits; in the data active means activity change below about -50%; inconclusive means mostly about -30% to -49%
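Secreted IL-1B measured by AlphaLISA bead assay after 16 h compound exposure of THP-1 cells; compounds (final up to 57.5 uM) added 1 h before LPS (250 ng/mL) and ATP (1.25 mM) stimulation; lower signal means less secretion.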
TDP1 cell CPT = DT40-hTDP1 cell growth loss with CPT; Potency, µM (series often up to 46.2 µM), inactives show top-dose activity change, negative = growth inhibition, actives largely listed as inhibitors; chicken DT40 Tdp1-/-;hTDP1 cells + 20 nM CPT, ATP luminescence, 48 h; 420,000 compounds, 12% hits; further: potency means the concentration at half of the fitted maximal effect; nearly all actives have a fitted effect of over 55% in size
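Chicken DT40 Tdp1-/- cells complemented with human TDP1, 400 cells/well, exposed to compounds plus 20 nM camptothecin for at least 48 h at 37 C; viability read as ATP content by CellTiter-Glo luminescence.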
DT40 TDP1 no CPT = qHTS for Inhibitors of human tyrosyl-DNA phosphodiesterase 1 (TDP1): qHTS in cells in absence of CPT; DT40 Tdp1-/- hTDP1 cells, no CPT, ATP luminescence, 48 h; Potency, µM (top dose mostly 46.2 µM), inactives show at the top dose activity change, negative = growth inhibition, actives largely listed as inhibitors; 420,000 compounds, 15% hits; AID 686978, 2013; further: potency means the concentration at half of the fitted maximal effect; nearly all actives have a fitted effect of over 55% in size
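Compound effects on proliferation are scored in DT40 Tdp1-/-;hTDP1 cells in the absence of CPT. ATP levels (CellTiter-Glo luminescence) are recorded after a ≥48 hr, 37 °C incubation.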
HT1080 IDH1KD tx = HT-1080 IDH1 knockdown cell toxicity (counter line); HT-1080 IDH1 knockdown viability, ATP luminescence, 48 h; Potency, µM (doses to about 46.1 µM), without a hit: top-dose activity, negative = toxicity, hits mostly cytotoxic; 360,000 compounds, 2% hits; AID 686971;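 further: potency means the concentration at half of the fitted maximal effect; 0% = DMSO wells and -100% = cell-free medium wells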
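HT-1080-IDH1KD cells (IDH1 knocked down), 750/well in RPMI with 5% FBS, treated with compound 48 h at 37 degrees C. Viability by CellTiter-Glo luminescence, normalised to DMSO and no-cell wells; concentration-response curves classed.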
An asterisk follows results filed as active; ? = inconclusive; / = not tested or not shown; [ ] = another dose, or the depositor's remark. An excerpt weighted towards active compounds, which were near 19% of everything screened. Unless noted, the call rests on the fitted dose curve; in most records, active means well fitted curve in the direction sought with a large enough effect; inconclusive means small, poorly fitted or top-dose-only effect, or another doubt; inactive means no such curve, though single readings can be large; an effect the other way counts as inactive or inconclusive. Unless noted, on the % scale 0 is the no-effect control and ±100 the full control effect.

SMILES	uPA generation	HT1080NT lethal	IL1B secr inh	TDP1 cell CPT	DT40 TDP1 no CPT	HT1080 IDH1KD tx
CC1=C(C(=O)N2CCOCC2)CC(CC(=O)NCc2cccc3ccccc23)C(=O)N1Cc1ccccc1 (stereo not drawn)	/	9%	15	?	?	0%
O=C(CSc1ccccc1C(=O)O)NCc1ccccc1	0%	26%	11	14%	-9%	15%
O=[N+]([O-])c1ccccc1/C=C/c1ccnc2ccccc12	/	/	/	?	14µM*	/
O=C(/C=C/N1CCOCC1)c1ccc(-c2ccccc2)cc1	-5%	-5%	-1	?	21µM*	7%
COc1cccc(CNC(=O)CN2C(=O)N(c3c(C)cccc3C)S(=O)(=O)c3ccccc32)c1OC	/	/	/	16µM*	16µM*	/
Cc1ccc(C2(C(F)(F)F)NC(=O)N3CCN=C3S2)cc1 (stereo not drawn)	/	0%	/	21µM*	?	0%
N#Cc1ccc(CN2CC3(CCN(C(=O)c4csnn4)CC3)C2)cc1	/	/	/	9%	-3%	/
O=S(=O)(c1ccccc1)N1CCCC1c1nc2ccccc2s1 (stereo not drawn)	-2%	-7%	6	?	18µM*	-12%
COc1cc(C)ccc1OCCSc1nc2ccc(NC(=O)c3ccc(F)cc3)cc2s1	/	/	/	?	8.2µM*	/
N[C@H](C(=O)O)c1cccc(O)c1	/	/	/	4%	-9%	/
Cc1nc(-c2ccc(S(=O)(=O)N3CCN(Cc4ccccc4)CC3)s2)cs1	-2%	?	-20	?	9.2µM*	-14%
Cc1cc2nc(C)n(CCCNC(=O)Nc3cccc4ccccc34)c2cc1C	-6%	-4%	?	23µM*	15µM*	-19%
CCO[C@H]1OC(C(=O)N2CCN(Cc3ccc4c(c3)OCO4)CC2)=C[C@@H](C(C)(C)C)[C@@H]1CCCO	6%	-1%	?	?	?	-5%
COc1ccc([C@H]2C[C@H](O)[C@@H](n3cc(-c4ccc(F)cc4)nn3)CN2C(=O)C2CCCCC2)cc1	/	-2%	-8	7%	-2%	-1%
Cc1nc2ccccc2n1CCc1nc2c3ccccc3nc(SCC(=O)Nc3ccc(C(C)C)cc3)n2n1	/	/	/	12µM*	9.2µM*	/
COc1ccc(/C=C2/SC(=S)N(CCCC(=O)Nc3ccc(O)cc3)C2=O)cc1OC	?	-26%	-8	?	15µM*	-16%
CCC(c1nnnn1Cc1ccc2c(c1)OCO2)N1CCN(c2ccc(F)cc2)CC1 (stereo not drawn)	-2%	-29%	-14	21µM*	?	-19%
CC(C)Oc1cc(NC(=O)CS(=O)CC(=O)N(C)C)c(Cl)cc1Cl (stereo not drawn)	-1%	8%	-11	-1%	-12%	8%
CSc1ccccc1NC(=O)CN(C)Cc1cccc(Cl)c1	-5%	-6%	3	14%	?	-12%
O=C(Cn1cccn1)N1CCOc2c(cc(-c3ncc(C(F)(F)F)cc3Cl)cc2OCC2CCCO2)C1 (stereo not drawn)	/	/	/	-15%	-17%	/
CC1CN(C(=O)COc2coc(CN3CCc4ccccc4C3)cc2=O)CC(C)O1 (stereo not drawn)	0%	8%	15	5%	5%	2%
Cc1ccc(-n2ncc3c2CC(C)(C)CC3NC(=O)CCc2ccncc2)cc1 (stereo not drawn)	-2%	4%	-5	?	?	4%
CC1(C(=O)Nc2ccc(Cl)c(Cl)c2)CCN1C(=O)CC(c1ccccc1)c1ccccc1 (stereo not drawn)	/	?	-9	18µM*	23µM*	?
CC(=O)c1cccc(OC(=O)c2ccc3c(=O)n4c(nc3c2)CCC4)c1	5%	-7%	7	-22%	-5%	0%

Source: PubChem BioAssay (National Center for Advancing Translational Sciences (NCATS))
